The values that follow come from PubChem BioAssay (NCATS).

Test [1] in a line: AP1 Signaling Pathway (AID 357).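 Note: ME-180 reporter cells stimulated with EGF at its EC50 level; % is set by controls: 0 for no effect and ±100 for the full control effect.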 The following applies: ME-180 AP-1-bla reporter, EGF-induced, beta-lactamase ratio, 5 h; at 17.2 µM (top of the series) unless noted. An outline of the steps: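 AP-1-bla ME-180 cells, Opti-MEM + 0.5% dialyzed FBS, plated overnight 37 °C. Cpd titration + EC50 EGF, 5 h 37 °C. CCF4 2.5 h RT; ex 405, em 460/530 ratio → %activity, AC50.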
Test [2] can be described thus: NFAT Signaling Pathway (AID 444).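 Note: carbachol stimulus at about its EC50 of 1 µM final; % is set by controls: 0 for no effect and ±100 for the full control effect.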 The following applies: Jurkat NFAT-bla M1, carbachol, beta-lactamase ratio, 5 h; at 17.2 µM (top of the series) unless noted. Summed up: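 Read-out: CCF4 FRET ratio (460 nm/530 nm) after 1 h RT dye loading, used for %activity and AC50 from titration series. Cells: Jurkat NFAT-β-lactamase/M1 line, treated with compound plus 1 uM carbachol for 5 h, 37 °C.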

Test [3] in a line: Stat Signaling Pathway (AID 446).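 Note: ME-180 cervical cancer cells given 40 pM IL-6 alongside compound; SIE-controlled beta-lactamase reporter measured as 460/530 nm FRET emission ratio; % is set by controls: 0 for no effect and ±100 for the full control effect.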 Particulars: ME-180 SIE beta-lactamase reporter, IL-6 stimulated, 5 h; at 17.2 µM (top of the series) unless noted. Summed up:
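ME-180 SIE-bla cells; overnight plating; cpd + IL-6 40 pM, 5 h, 37 C; LiveBLAzer 2.5 h RT; 460/530 nm emission ratio. Normalized to 300 pM IL-6 and 125 nM JAK inhibitor controls.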

For test [4], the target named is Glucocorticoid receptor (Homo sapiens) (UniProt P04150). The test can be described thus: GR-GFP Redistribution (AID 450;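 active = compounds whose dose series gives a full or clear partial fitted curve of increased nuclear translocation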; note: potency is the fitted concentration of half-maximal effect).
Test [5] shares this target. The test can be described thus: GR-EFC Redistribution (AID 451; calls by dose curve; note: potency is the fitted concentration of half-maximal effect). Particulars: CHO-K1 GR-EFC translocation, beta-gal luminescence, 2 h. Summed up: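 Translocation of GR-ED fusion to nuclear EA restores b-gal, read by luminescence after 1 h room-temperature detection. Engineered CHO-K1 biosensor cells, 1,000/well, exposed 2 h at 37 C to titrations up to 46 uM final.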
Test [6] has as its target Mitogen-activated protein kinase 10 (Mus musculus) (UniProt Q61831). The experiment in a line: JNK3 AlphaScreen Assay (AID 530).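 Note: kinase came from lysate of stimulated human HepG2 cells; signal reports phosphorylation of biotinylated GST-cJun 1-79 at Ser73 with 10 µM ATP; % is set by controls: 0 for no effect and ±100 for the full control effect.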 An outline of the steps: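 Room-temperature AlphaScreen kinase assay; pre-activated HepG2 lysate as JNK3 source, biotin-GST-cJun(1-79) substrate, 10 uM ATP, compound 15 min preincubation.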
In general terms: In Alpha technology, singlet oxygen from a donor bead excites a nearby acceptor bead.

Test [7] deals with 3',5'-cyclic-AMP phosphodiesterase 4B (Homo sapiens) (UniProt Q07343). The test can be described thus: qHTS Assay for Inhibitors of PDE-IV (AID 607; active = well fitted activation curve with a large enough effect in the main read-out, with a control signal flat, not every such curve was filed as active; note: % of control where 0% means no effect). Summed up: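 ACTOne HEK293 cells carry a modified cAMP-gated CNG channel and express endogenous PDE4; plated 1000 cells/well, compounds up to 22.9 uM final. Membrane-potential dye fluorescence (ex 535/em 590) was read; parental cells received 10 uM forskolin + 100 uM RO 20-1724.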
For orientation: In qHTS, concentration-response curves come from the screen itself.

Test [8] can be described thus: qHTS Assay for Identification of Small Molecule Agonists for Hypoxia Response Element Signaling Pathway (AID 914; active = well fitted activation curve with a large enough effect in the signal ratio, with a control signal flat, not every such curve was filed as active; the % refers to the signal ratio; note: % of control where 0% means no effect). Particulars: ME-180 (cervical carcinoma) HRE-bla reporter, beta-lactamase ratio, CoCl2, 17 h; activation: stronger effect = higher value. Summed up: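 AC50 values come from titration-series %Activity, taken as the 460/530nm ratio of CCF4 fluorescence (excitation 405nm). CellSensor HRE-bla ME-180 cells were treated 17 hours at 37 C with compound plus an EC50 level of CoCl2.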

In test [9] the target is Cytochrome P450 3A4 (Homo sapiens) (UniProt P08684). The test can be described thus: qHTS Assay for Activators of Cytochrome P450 3A4 (AID 885; active = well fitted curve in the direction sought with a large enough effect; an effect the other way counts as inactive or inconclusive; note: nearly all actives have a fitted effect of over 65% in size). Summed up: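 20nM CYP3A4 + 25uM Luciferin-PPXE (=KM), 200mM KPO4; cpd 10 min RT; NADPH regen, 60 min RT; stop w/ detection buffer, 20 min; luminescence. Normalized to 57 uM ketoconazole.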
Test [10] has as its target Guanine nucleotide-binding protein G(i) subunit alpha-1 (Homo sapiens) (UniProt P63096). The experiment in a line: qHTS Assay for Inhibitors of RGS12 GoLoco Motif Activity (Green Fluorophore) (AID 879; active = well fitted curve in the direction sought with a large enough effect; an effect the other way counts as inactive or inconclusive;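 note: 0% = labeled peptide with Gαi1 and full inhibition = labeled peptide alone without protein; negative values mean loss of peptide binding seen as reduced polarization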). Summed up:
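Fluorescence polarization assay: 50 nM Gαi1 with 10 nM FITC-labeled RGS12 GoLoco peptide in 10 mM Tris pH 7.5, 150 mM NaCl, 0.1 mM GDP, 0.05% NP40, 10 min at room temperature with compound.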

The target in test [11] is Cytochrome P450 2D6 (Homo sapiens) (UniProt P10635). The experiment in a line: qHTS Assay for Inhibitors and Substrates of Cytochrome P450 2D6 (AID 891; active = well fitted curve in the direction sought with a large enough effect; an effect the other way counts as inactive or inconclusive; note: potency is the fitted concentration of half-maximal effect; nearly all actives have a fitted effect of over 60% in size). An outline of the steps: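 Human CYP2D6 (5 nM) with 30 uM Luciferin-ME EGE (at Km) in 100 mM KPO4, compound preincubated 10 min, then NADPH regeneration system for 60 min at room temperature. Luciferin read by luminescence; normalized to 1.43 uM quinidine.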

Test [12] in a line: qHTS Assay for Identification of Small Molecule Antagonists for NFkB Signaling Pathway (AID 895; active = well fitted inhibition curve with a large enough effect in the signal ratio, with a control signal flat, not every such curve was filed as active; the % refers to the signal ratio; note: % is set by controls: 0 for no effect and ±100 for the full control effect). Summed up: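 Beta-lactamase reporter read-out (460 and 530 nm emission ratio, 405 nm excitation, 2 hrs substrate loading RT) after 5 hr stimulation with 10 pM TNF alpha in compound-treated NFkB-bla ME-180 cells in low-serum medium.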
Test [13] in a line: qHTS Assay for Identification of Small Molecule Agonists for Thrombopoietin (TPO) Signaling Pathway (AID 917; active = well fitted curve in the direction sought with a large enough effect; an effect the other way counts as inactive or inconclusive; note: % is set by controls: 0 for no effect and ±100 for the full control effect). An outline of the steps:
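Luminescence from a Glycoprotein IIb promoter–driven luciferase reporter served as read-out in murine Ba/F3 cells carrying the human TPO receptor. Cells, deprived of IL-3 overnight, received compounds with 26 pM TPO and were incubated 24 hrs at 37 C.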

Test [14] deals with Pyruvate kinase (Leishmania mexicana) (UniProt Q27686). The test can be described thus: qHTS Validation Assay for Inhibitors of Leishmania Mexicana Pyruvate Kinase (AID 945; active = well fitted curve in the direction sought with a large enough effect; an effect the other way counts as inactive or inconclusive;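 note: 0% = DMSO only neutral control wells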). Summed up:
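Purified LmPYK (E451W mutant, 0.2 nM) was incubated 1 h at room temperature with 0.5 mM PEP and 0.1 mM ADP in 50 mM imidazole pH 7.2, 50 mM KCl, 7 mM MgCl2; ATP formed was read by PKLight luminescence, normalized to DMSO wells.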

For test [15], the target named is Pyruvate kinase PKM (Homo sapiens) (UniProt P14618). The test can be described thus: qHTS Assay for Activators of Human Muscle Pyruvate Kinase (AID 954; active = well fitted curve in the direction sought with a large enough effect, not every such curve was filed as active;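 note: 0% = uninhibited enzyme and -100% = no enzyme or full thiadiazolimine inhibition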). Summed up:
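Luminescence from a luciferase ATP-detection/stop reagent reported PKM2 activity. Reactions contained 0.1 nM purified human enzyme, 0.5 mM PEP, 0.1 mM ADP and 7 mM MgCl2 at pH 7.2, run 1 h at RT.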

The target in test [16] is Alpha-galactosidase A (Homo sapiens) (UniProt P06280). The test can be described thus: Counterscreen for Glucocerebrosidase Inhibitors: qHTS Assay for Human alpha-Galactosidase at pH 4.5 (AID 992; active = well fitted curve in the direction sought with a large enough effect; an effect the other way counts as inactive or inconclusive; note: 0% is about no effect). An outline of the steps:
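Enzyme at 2 nM final was combined with compound (0.7 nM to 77 uM) and 80 uM 4-methylumbelliferyl alpha-D-galactopyranoside in 50 mM citric acid, 0.005% Tween-20, pH 4.5. After 20 min at room temperature, fluorescence was read (Ex 365/Em 440 nm); AC50 came from Hill fits.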

Test [17] has as its target alpha-glucosidase (Oryza sativa, rice) (UniProt Q653V4). The experiment in a line: Counterscreen for Glucocerebrosidase Inhibitors: qHTS Assay for Rice alpha-Glucosidase at pH 5.0 (AID 997; active = well fitted curve in the direction sought with a large enough effect; an effect the other way counts as inactive or inconclusive;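 note: 0% = full activity with enzyme and -100% = basal without enzyme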). Summed up: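 Rice alpha-glucosidase (4 nM final) with 400 uM 4-methylumbelliferyl-alpha-D-glucopyranoside in citrate buffer pH 5.0, 20 min at room temperature, stopped at pH 10; fluorescence 365/440 nm, compounds 0.7 nM–77 uM, AC50 from Hill fits.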

The target in test [18] is Muscarinic acetylcholine receptor M1 (Rattus norvegicus) (UniProt P08482). The experiment in a line: qHTS Assay for Antagonists of Acetylcholine Muscarinic M1 Receptor: Kinetic Measurement of Intracellular Calcium Response (AID 943; active = well fitted curve in the direction sought with a large enough effect; an effect the other way counts as inactive or inconclusive;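 note: Fluo-4 calcium signal as peak divided by basal fluorescence over 4 min; nearly all actives have a fitted effect of over 75% in size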). Summed up: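 Intracellular calcium flux, recorded with Fluo-4 in a kinetic plate reader, served as signal; the response to carbachol at EC80 (100 nM final) was taken as maximal over minimal fluorescence after a 10 min compound pre-incubation in rat M1-CHO cells.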

SMILES strings stand for the structures. A number with no mark means an inactive call. Results filed as inconclusive are left out. Activity calls are given as the source filed them. Unless noted, calls come from the whole dose curve; as a rule, active = well fitted curve in either direction with a large enough effect (not every such curve was filed as active); inconclusive = small, poorly fitted or top-dose-only effect, or another doubt; inactive = flat fitted curve, though single readings scatter.

Sequence of Glucocorticoid receptor (Homo sapiens) (P04150 whole entry, looked up, the tested form may be a part): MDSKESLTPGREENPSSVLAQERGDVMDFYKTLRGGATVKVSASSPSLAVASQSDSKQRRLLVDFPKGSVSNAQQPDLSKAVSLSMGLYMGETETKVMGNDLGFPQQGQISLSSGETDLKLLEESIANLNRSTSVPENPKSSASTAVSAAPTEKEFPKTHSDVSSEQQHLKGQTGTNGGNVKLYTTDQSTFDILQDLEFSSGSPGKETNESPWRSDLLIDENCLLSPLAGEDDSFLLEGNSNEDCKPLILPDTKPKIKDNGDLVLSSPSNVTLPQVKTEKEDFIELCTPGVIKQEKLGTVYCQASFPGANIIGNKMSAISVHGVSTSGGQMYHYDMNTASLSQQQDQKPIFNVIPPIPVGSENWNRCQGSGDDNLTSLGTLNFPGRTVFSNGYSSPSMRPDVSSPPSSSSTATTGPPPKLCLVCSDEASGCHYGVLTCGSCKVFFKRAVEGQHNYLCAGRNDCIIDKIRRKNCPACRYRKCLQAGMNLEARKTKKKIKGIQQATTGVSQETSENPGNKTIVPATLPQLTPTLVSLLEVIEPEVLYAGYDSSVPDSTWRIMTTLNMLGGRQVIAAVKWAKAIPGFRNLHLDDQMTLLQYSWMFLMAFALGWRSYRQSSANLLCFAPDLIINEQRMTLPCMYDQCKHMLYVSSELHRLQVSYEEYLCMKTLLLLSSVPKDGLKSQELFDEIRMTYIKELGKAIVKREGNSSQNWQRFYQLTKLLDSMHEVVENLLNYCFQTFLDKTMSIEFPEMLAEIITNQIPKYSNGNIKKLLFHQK
Sequence of 3',5'-cyclic-AMP phosphodiesterase 4B (Homo sapiens) (Q07343 whole entry, looked up): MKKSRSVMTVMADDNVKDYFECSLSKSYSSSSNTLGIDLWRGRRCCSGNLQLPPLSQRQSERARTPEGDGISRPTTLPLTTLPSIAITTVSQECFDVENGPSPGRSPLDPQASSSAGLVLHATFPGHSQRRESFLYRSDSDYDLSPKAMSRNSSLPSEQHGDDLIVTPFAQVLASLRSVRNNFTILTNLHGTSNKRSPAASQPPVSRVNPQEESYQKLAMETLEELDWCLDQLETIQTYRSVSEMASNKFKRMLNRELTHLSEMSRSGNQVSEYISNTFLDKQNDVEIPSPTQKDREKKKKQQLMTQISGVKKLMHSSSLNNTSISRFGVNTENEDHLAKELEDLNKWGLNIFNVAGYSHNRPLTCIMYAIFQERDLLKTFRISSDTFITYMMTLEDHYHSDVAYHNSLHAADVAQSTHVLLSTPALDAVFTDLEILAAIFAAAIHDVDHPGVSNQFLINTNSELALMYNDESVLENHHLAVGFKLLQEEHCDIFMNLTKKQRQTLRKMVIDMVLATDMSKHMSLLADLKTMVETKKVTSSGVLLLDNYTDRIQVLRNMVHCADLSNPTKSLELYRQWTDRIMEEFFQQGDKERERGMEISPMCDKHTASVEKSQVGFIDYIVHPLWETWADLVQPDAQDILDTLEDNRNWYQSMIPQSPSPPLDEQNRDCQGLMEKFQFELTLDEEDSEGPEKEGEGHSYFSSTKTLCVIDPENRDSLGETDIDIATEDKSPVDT
Sequence of Alpha-galactosidase A (Homo sapiens) (P06280 whole entry, looked up): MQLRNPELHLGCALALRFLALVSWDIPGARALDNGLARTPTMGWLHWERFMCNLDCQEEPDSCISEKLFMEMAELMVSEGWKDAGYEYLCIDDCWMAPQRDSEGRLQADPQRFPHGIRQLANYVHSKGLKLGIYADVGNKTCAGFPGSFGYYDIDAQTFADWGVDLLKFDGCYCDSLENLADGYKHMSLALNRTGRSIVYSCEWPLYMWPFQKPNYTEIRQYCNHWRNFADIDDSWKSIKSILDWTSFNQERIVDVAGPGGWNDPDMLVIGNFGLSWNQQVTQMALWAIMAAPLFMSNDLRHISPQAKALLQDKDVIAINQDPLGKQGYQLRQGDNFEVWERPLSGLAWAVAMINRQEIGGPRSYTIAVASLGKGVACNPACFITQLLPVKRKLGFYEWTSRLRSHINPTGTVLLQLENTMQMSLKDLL
Sequence of Pyruvate kinase PKM (Homo sapiens) (P14618 whole entry, looked up): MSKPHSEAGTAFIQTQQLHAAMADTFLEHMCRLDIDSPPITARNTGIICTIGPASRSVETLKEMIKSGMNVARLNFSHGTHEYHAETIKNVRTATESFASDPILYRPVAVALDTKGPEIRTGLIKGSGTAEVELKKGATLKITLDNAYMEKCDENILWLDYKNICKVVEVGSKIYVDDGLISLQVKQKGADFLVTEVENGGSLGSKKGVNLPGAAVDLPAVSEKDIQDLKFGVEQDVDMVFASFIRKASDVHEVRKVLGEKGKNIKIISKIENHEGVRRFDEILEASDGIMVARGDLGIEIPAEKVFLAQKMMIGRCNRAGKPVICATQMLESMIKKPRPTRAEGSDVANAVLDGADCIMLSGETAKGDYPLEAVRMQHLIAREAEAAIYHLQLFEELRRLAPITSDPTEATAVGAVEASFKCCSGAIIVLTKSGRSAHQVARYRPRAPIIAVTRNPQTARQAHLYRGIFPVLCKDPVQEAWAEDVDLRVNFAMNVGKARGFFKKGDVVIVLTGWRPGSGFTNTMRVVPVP
Sequence of Pyruvate kinase (Leishmania mexicana) (Q27686 2-499 E452W): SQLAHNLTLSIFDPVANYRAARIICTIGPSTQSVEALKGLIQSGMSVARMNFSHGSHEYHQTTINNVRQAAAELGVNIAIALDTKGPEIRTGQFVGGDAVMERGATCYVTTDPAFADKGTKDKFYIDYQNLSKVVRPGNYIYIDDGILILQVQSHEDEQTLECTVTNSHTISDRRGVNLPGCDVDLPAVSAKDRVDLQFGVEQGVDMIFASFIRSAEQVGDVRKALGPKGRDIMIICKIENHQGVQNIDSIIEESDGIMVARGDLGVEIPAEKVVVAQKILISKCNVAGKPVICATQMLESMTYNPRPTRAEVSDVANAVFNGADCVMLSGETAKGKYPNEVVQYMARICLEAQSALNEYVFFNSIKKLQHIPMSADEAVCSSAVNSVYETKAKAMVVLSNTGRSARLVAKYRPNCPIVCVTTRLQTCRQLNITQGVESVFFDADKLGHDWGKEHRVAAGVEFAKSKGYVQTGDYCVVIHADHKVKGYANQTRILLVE
Sequence of Guanine nucleotide-binding protein G(i) subunit alpha-1 (Homo sapiens) (P63096 whole entry, looked up): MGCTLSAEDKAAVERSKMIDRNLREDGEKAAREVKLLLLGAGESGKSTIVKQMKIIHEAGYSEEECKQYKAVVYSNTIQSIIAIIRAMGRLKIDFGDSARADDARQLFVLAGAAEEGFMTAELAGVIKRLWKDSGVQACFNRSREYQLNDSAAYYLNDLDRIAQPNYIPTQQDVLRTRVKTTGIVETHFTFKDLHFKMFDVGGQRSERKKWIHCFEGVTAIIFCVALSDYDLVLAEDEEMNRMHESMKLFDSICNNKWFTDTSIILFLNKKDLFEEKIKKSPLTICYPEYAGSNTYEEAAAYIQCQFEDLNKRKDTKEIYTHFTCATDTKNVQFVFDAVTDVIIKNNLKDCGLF
Sequence of Cytochrome P450 3A4 (Homo sapiens) (P08684 whole entry, looked up): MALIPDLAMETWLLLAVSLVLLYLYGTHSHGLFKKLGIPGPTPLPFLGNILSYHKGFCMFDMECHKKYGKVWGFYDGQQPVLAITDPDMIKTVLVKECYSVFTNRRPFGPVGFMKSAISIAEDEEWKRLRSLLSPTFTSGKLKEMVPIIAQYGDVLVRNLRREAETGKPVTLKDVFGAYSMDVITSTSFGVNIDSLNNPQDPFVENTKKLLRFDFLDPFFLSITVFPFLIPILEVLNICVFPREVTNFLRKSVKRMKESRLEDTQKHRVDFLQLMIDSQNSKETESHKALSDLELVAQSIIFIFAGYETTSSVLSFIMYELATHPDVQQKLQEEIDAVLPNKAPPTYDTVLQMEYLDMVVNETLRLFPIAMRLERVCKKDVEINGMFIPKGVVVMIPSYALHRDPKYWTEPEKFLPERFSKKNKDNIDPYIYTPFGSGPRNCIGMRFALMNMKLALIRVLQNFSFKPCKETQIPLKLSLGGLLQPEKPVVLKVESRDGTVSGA
Sequence of Muscarinic acetylcholine receptor M1 (Rattus norvegicus) (P08482 whole entry, looked up): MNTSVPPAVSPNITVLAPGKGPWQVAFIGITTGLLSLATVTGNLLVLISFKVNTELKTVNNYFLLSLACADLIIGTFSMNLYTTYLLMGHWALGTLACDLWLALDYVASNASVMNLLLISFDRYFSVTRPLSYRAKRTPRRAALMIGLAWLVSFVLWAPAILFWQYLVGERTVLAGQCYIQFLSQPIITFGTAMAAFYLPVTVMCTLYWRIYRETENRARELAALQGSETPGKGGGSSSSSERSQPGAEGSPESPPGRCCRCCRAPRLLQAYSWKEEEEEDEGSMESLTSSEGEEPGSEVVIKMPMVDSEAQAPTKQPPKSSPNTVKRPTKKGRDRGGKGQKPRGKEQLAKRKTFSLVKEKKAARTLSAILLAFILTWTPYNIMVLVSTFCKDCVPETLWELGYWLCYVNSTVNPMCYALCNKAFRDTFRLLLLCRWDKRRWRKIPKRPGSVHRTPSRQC
Sequence of Cytochrome P450 2D6 (Homo sapiens) (P10635 whole entry, looked up): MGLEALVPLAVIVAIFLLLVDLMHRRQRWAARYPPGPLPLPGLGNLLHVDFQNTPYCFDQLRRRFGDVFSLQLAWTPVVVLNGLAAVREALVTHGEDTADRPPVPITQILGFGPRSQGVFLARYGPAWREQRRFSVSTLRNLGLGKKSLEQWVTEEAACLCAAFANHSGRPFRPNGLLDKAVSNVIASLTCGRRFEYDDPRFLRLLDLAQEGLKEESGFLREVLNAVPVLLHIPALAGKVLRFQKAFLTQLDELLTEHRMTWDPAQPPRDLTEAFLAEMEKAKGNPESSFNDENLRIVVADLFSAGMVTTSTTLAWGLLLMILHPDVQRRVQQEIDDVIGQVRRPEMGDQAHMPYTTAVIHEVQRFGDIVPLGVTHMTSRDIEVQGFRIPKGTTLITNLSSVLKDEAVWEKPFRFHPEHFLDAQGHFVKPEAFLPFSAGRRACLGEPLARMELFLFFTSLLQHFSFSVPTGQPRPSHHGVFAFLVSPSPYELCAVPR

As to `CC1(C)Cc2c(C#N)c(N3CCOCC3)nc(Cc3ccccc3)c2CO1`, the activity change, negative = inhibition is -20.2% in [1] and -28.9% in test [2]. For the same molecule, the activity, negative = inhibition in test [3] is -7.6%. Moreover, the Potency in test [4] is above 20.6 µM.
On to `CC(=O)N[C@H](Cc1c[nH]c2ccccc12)C(=O)O`, for which the activity change, negative = inhibition in [1] is 3.17% [at 7.69 µM]; in test [2], 4.78% [at 7.69 µM]; in [6], 4.22% [at 11.4 µM]. The activity, negative = inhibition in test [3] is 14.4% [at 7.69 µM]. The Potency in test [4] was above 46 µM; in [5], above 9.22 µM. Also, the Potency entry in [7] is “inactive”.
Take `O=C(NCCCn1ccnc1)C(Cc1ccccc1)N1C(=O)c2ccccc2C1=O` (configuration not stated): the activity change, negative = inhibition was -14.7% in test [1] and 7.45% in test [2]. Also, in test [3], the activity, negative = inhibition was 5.97%. Further, in test [4], the Potency is above 20.6 µM.
For `CC1(C)CC(=O)C=C(N=CC2=C(O)CC(C)(C)CC2=O)C1`, the activity change, negative = inhibition is 4.05% in test [1] and -11.2% in test [2]. For the same molecule, the activity, negative = inhibition in [3] is 12.2%. Further, the Potency in [4] is above 20.6 µM. For the same molecule, the activation in test [8] is -17.7%.
On to `O=C(C[N+]12CN3CN(CN(C3)C1)C2)c1ccc(-c2ccccc2)cc1`, for which the activity change, negative = inhibition was 8.23% [at 7.69 µM] in test [1], -2.51% [at 7.69 µM] in test [2] and -2.86% [at 11.4 µM] in test [6]. In test [3], the activity, negative = inhibition is 0.439% [at 7.69 µM]. For the same molecule, the Potency in test [4] is above 46 µM; in test [5] it was above 9.22 µM. Moreover, the Potency result in [7] was “inactive”. In addition, the activity change, positive = activation in test [9] is -51.5% [at 11.4 µM].
In the case of `CCCN1C[C@@H](CSC)C[C@H]2c3cccc4[nH]cc(c34)C[C@@H]21`, the activity change, negative = inhibition in test [1] is 10.4% [at 38 µM]; in test [2], -24.1% [at 38 µM]. In addition, the activity, negative = inhibition in test [3] is -10.6% [at 38 µM]. Also, the Potency in [4] is above 46 µM; in test [5], above 46 µM; in [11], 0.1 µM (active). Moreover, the Potency entry in test [7], in test [9], in test [12], in [13] and in [14] was “inactive” throughout. For the same molecule, the call in test [10], in [15], in test [16] and in test [17] was inactive.
Consider `COc1ccc2c(c1OC)C(=O)OC2c1c(O)nc(SC)n(-c2ccccc2)c1=O` (configuration not stated), for which the activity change, negative = inhibition in test [1] is -1.4%; in test [2] it was -5.89%. Besides, the activity, negative = inhibition in test [3] was -3%. The Potency in [4] was above 20.6 µM. The activation in [8] is 1.25%.
On to `CCNC(=O)[C@@H]1O[C@@H](n2cnc3c(N)nc(NCCc4ccc(CCC(=O)O)cc4)nc32)[C@H](O)[C@@H]1O`, for which the values for the activity change, negative = inhibition in [1] and in [2] were -2.01% [at 38 µM] and 4.74% [at 38 µM], respectively. Further, the activity, negative = inhibition in [3] was 22.6% [at 38 µM]. The Potency in test [4] and in test [5] was above 46 µM in each case. The Potency entry in test [7], in [12], in test [13], in test [18] and in [14] was “inactive” each time. For the same molecule, the molecule was called inactive in test [10], in [15], in [16] and in test [17].
